# Screening results from PubChem BioAssay.
# FAS TE block: FAS thioesterase (human) inhibition | P49327 | recombinant FAS-TE, OMFH fluorogenic substrate, fluorescence endpoint | inhibition, % at 15 µM | hit rate 0.67% among 360,000;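 active = compounds whose normalised, plate-corrected inhibition of enzyme fluorescence in the single-dose primary screen is 50% or more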;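 also: 0% = DMSO with enzyme and 100% = substrate without enzyme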
# Target sequence (P49327 whole entry, looked up): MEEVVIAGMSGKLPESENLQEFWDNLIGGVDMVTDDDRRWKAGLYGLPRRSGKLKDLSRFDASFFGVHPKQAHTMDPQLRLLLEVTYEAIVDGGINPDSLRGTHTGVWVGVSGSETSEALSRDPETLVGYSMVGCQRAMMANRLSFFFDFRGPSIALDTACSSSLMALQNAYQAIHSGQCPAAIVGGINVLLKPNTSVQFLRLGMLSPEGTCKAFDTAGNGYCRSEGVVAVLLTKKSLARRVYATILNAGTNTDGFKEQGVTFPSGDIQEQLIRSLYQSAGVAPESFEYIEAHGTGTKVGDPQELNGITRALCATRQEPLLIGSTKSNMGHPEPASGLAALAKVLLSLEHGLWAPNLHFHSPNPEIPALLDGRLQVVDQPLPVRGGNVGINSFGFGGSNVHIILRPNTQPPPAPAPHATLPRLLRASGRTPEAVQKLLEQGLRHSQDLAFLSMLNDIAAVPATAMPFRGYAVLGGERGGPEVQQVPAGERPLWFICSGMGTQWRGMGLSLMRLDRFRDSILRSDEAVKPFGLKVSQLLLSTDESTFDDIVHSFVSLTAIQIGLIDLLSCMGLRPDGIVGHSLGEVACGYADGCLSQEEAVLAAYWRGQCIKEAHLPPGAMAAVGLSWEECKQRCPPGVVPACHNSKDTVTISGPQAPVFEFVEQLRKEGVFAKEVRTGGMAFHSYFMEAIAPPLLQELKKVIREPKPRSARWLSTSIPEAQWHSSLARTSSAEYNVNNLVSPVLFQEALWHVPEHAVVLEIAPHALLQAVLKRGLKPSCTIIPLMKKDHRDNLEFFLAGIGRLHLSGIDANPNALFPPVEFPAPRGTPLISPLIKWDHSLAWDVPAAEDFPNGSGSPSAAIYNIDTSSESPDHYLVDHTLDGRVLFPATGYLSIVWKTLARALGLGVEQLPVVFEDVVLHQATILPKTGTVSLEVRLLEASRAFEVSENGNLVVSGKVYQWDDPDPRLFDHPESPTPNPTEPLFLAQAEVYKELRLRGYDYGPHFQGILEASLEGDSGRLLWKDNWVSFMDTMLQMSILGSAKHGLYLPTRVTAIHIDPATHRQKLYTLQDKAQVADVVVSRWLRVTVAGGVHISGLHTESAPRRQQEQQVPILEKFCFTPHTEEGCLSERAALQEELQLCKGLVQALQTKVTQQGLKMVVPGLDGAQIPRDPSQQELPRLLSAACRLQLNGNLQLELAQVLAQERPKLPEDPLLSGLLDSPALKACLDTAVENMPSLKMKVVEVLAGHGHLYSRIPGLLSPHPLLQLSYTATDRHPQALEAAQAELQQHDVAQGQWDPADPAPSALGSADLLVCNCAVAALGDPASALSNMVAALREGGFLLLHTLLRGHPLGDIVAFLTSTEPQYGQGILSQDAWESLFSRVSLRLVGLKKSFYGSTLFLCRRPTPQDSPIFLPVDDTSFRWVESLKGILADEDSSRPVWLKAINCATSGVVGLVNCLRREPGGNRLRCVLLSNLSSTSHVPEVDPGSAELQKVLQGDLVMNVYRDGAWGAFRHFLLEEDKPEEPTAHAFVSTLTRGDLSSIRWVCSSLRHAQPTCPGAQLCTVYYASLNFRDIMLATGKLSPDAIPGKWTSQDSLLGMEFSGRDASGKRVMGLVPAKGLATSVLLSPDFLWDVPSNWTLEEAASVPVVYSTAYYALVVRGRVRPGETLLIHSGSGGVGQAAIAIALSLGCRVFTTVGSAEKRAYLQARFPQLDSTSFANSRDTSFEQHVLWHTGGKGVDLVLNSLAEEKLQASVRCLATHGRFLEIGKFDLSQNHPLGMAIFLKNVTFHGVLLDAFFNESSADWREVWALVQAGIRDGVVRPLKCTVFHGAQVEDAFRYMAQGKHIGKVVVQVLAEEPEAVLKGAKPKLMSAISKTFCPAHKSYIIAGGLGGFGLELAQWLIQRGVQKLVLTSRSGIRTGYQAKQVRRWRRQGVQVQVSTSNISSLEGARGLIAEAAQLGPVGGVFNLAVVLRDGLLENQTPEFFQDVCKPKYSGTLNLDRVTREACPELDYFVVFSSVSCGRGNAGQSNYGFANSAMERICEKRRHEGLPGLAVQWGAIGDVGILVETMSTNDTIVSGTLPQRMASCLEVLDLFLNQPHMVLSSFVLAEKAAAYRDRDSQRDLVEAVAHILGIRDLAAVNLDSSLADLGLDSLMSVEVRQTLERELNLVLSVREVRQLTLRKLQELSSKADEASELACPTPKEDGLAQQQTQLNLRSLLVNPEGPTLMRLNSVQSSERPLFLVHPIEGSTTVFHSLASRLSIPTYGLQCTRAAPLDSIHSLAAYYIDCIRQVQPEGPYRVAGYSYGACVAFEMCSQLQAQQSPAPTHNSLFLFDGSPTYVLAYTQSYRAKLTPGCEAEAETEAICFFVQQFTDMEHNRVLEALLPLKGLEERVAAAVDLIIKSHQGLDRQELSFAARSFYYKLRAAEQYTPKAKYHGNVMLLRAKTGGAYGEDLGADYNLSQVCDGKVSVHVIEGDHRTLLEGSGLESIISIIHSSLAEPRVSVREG
# MPTP block: blocks calcium-induced mitochondrial swelling; isolated mouse mitochondria, Ca2+ swelling absorbance, 30 min; inhibition, % at 10 µM; hit rate 1.4% among 360,000; AID 602449;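 active = inhibition of 50% or more, scaled per plate between neutral and stimulator controls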;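 also: 0% = DMSO wells given calcium and 100% = 1 mM EGTA wells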
# rCAG binder: binds r(CAG) RNA repeats; r(CAG) RNA repeat, TO-PRO-1 dye displacement fluorescence; inhibition, % at 3 µM; hit rate 1.3% among 370,000;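 active = inhibition above the plate cutoff, the mean of all test compounds on that plate plus 3 SD, cut at about 35% in these data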;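 also: 0% = DMSO alone and 100% = 100 µM mitoxantrone as full dye displacement; higher means more dye released from RNA so lower well fluorescence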
# NR3A LBD binder: modulates the human NR3A ligand-binding domain; NR3A LBD differential scanning fluorimetry, Tm shift; 0% = protein alone, 100% = glycine-bound protein; Tm shift relative to glycine control, % at 25 µM; hit rate 2.5% among 340,000;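 active = melting temperature shift of at least 10% of the positive control shift, at one fixed dose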
# Myeloid diff MLP: compounds promoting myeloid differentiation | ER-HoxA9 myeloid progenitors, lysozyme-GFP differentiation, flow cytometry | calls only at 10 µM | hit rate 1% among 360,000;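 active = normalized GFP-positive differentiation at or above the plate's own cutoff, the solvent-only control mean plus 3 SD; inconclusive = no clear call, values can overlap the other calls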;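 also: cells exposed to compound for four days before flow analysis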
# rCAG bind conf: r(CAG) RNA repeat binding, confirmation; shares compounds with rCAG binder; TO-PRO-1 dye displacement fluorescence; inhibition, % at 3 µM; hit rate 70% among 4,300; AID 652065;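 active = inhibition above a per-plate cutoff, the mean inhibition of sample wells plus 3 SD, cut at about 35% in these data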;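 also: loss of TO-PRO-1 fluorescence as compound displaces dye from 1x1 AA loop RNA; 0% = DMSO only wells and 100% = 100 µM mitoxantrone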
# DNA CAG counter: disrupts DNA CAG TO-PRO-1 complex, flagging rCAG hits; shares compounds with rCAG binder; d(CAG) DNA oligo TO-PRO-1 dye displacement, fluorescence; inhibition, % at 3 µM; hit rate 94% among 4,300;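 active = inhibition above its plate's cutoff, the mean test-well inhibition plus 3 SD, cut at about 4.8% in these data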;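 also: 0% = DNA dye mix with DMSO and 100% = 100 µM mitoxantrone; hits displace the dye from DNA and so lower well fluorescence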
# * marks the source's active call; other numbers are inactive results; i = inactive; ? = inconclusive; . = no result given. Only some compounds are listed: those with a hit (about 5.7% of all), similar ones and a draw of the others.
SMILES,FAS TE block,MPTP block,rCAG binder,NR3A LBD binder,Myeloid diff MLP,rCAG bind conf,DNA CAG counter
CC1=Nc2ccccc2/C1=C/c1c(N)n2c(S(=O)(=O)C(C)C)nsc2nc1=O,1.5,2.5,72.8*,9.5,i,58.8*,20.7*
O=[N+]([O-])c1cc(Cl)ccc1N1CCN(c2cccc(C(F)(F)F)c2)CC1,31.7,10.9,-0.3,-12.8,i,.,.
O=C(/C=C/c1ccco1)NC(=S)Nc1cccc(-c2nc3ccccc3o2)c1,18.2,0.4,35.0*,3.6,?,21.8,12.7*
COc1ccccc1NC(=O)c1ccccc1NS(=O)(=O)c1cccs1,1.0,12.8,36.6*,2.5,i,27.3,5.3*
O=C(O)c1ccc([N+](=O)[O-])cc1,-4.6,0.0,0.9,1.7,i,.,.
O=C(Nc1nc(-c2ccccc2)cs1)c1ccc(N2CCOCC2)c([N+](=O)[O-])c1,36.3,16.3,.,-2.9,i,.,.
CCc1ccc([C@@H]2CC=C(C(=O)O)[C@H](c3cccc(Cl)c3)N2S(=O)(=O)c2ccc(C)cc2)cc1,11.7,-0.1,81.6*,-10.4,i,76.1*,35.5*
O=C(N/N=C1/CC2CCC1C2)c1cc2ccccc2cc1O (configuration not stated),-4.1,-0.8,51.1*,-6.2,i,8.8,4.3
COc1ccc(S(=O)(=O)/N=C2/NC(=O)/C(=C/c3ccco3)S2)cc1,-4.7,0.4,85.0*,-7.5,i,41.7*,11.1*
CC(C)(C)OC(=O)[C@H](Cc1ccccc1)NC(=O)c1[nH]cnc1C(=O)N[C@@H](Cc1ccccc1)C(=O)OCc1ccccc1,16.5,0.7,12.3,-5.7,i,.,.
COc1ccc(Cc2nnc(SCC(=O)Nc3cc(Cl)ccc3C)[nH]c2=O)cc1,-2.0,1.3,45.3*,-4.6,i,36.5*,8.2*
N#Cc1c(-c2ccccc2)nc(SCC(=O)N(c2ccccc2)c2ccccc2)[nH]c1=O,5.3,6.6,73.2*,-15.4,i,82.1*,40.9*
O=C(CC1SC(=O)N(c2ccccc2)C1=O)Nc1ccc(Cl)cc1 (configuration not stated),-7.8,6.6,43.3*,22.1*,i,7.6,6.6*
CC1(c2nnnn2Cc2ccccc2)CCC(=O)N1c1ccc(N2CCOCC2)cc1 (configuration not stated),-6.1,0.7,6.1,.,i,.,.
COc1cc(/C=C2/C(=N)N3N=C(CC(=O)N4CCOCC4)SC3=NC2=O)ccc1OCc1ccc(F)cc1,-3.6,2.4,36.4*,-2.8,i,76.9*,34.8*
C[C@H](CO)N1C[C@H](C)[C@@H](CN(C)C(=O)NC2CCCCC2)OCc2cn(nn2)CCCC1=O,.,.,-1.1,.,.,.,.
CC(C)S(=O)(=O)c1nsc2nc(=O)c(/C=C3\C=Nc4ccccc43)c(N)n12,-0.3,19.1,87.6*,23.4*,i,85.1*,55.4*
COc1cc(C=C2C(=O)c3ccccc3C2=O)ccc1O,-4.9,4.6,4.8,-0.4,i,.,.
N#Cc1c(SCC(=O)Nc2cccc(C(F)(F)F)c2)sc2c(O)cc(=O)[nH]c12,7.2,2.2,51.7*,10.3*,i,35.1*,15.0*
CCCN1CCCCC(NC(=O)c2ccc(-c3ccccc3)cc2)C1=O (configuration not stated),.,.,-1.1,.,.,.,.
COc1ccc(C)cc1-n1nnnc1SCc1nc(N)nc(N(C)C)n1,-4.3,-1.5,1.3,.,i,.,.
O=C(O)COc1ccccc1/C=N/NC(=O)COc1ccc(-c2ccccc2)cc1,-6.4,-1.2,66.4*,0.2,i,63.7*,22.2*
COc1ccc(NC(=O)c2ccccc2NS(=O)(=O)c2ccc(C)cc2)c([N+](=O)[O-])c1,17.4,11.8,56.4*,-1.3,i,59.7*,24.6*
O=C(CN1C(=O)NC2(CCCC2)C1=O)NCc1ccco1,-3.2,-0.9,2.4,-2.2,i,.,.
COc1ccc(C(=O)NCCN2CCOCC2)cc1S(=O)(=O)Nc1ccc(C)cc1,-6.0,-0.1,-3.4,0.3,i,.,.
SMILES,FAS TE block,MPTP block,rCAG binder,NR3A LBD binder,Myeloid diff MLP,rCAG bind conf,DNA CAG counter
COc1ccc(C2=NOC(Cn3nc(-c4ccccc4C)cc3C(=O)O)C2)cc1 (configuration not stated),-1.2,0.2,38.8*,1.1,i,19.5,5.0*
Cc1cc(C)cc(C(O)c2ncc(-c3ccc4ccccc4c3)[nH]2)c1 (configuration not stated),12.4,3.9,5.7,.,i,.,.
COc1cccc(C2C(C(=O)c3cc4cccc(OC)c4o3)=C(O)C(=O)N2c2cc(C)on2)c1OC (configuration not stated),-1.6,-0.7,57.2*,-17.2,i,65.3*,25.3*
c1ccc(-c2noc(CN3CCN(c4cnccn4)CC3)n2)cc1,0.4,-1.2,-3.2,-0.1,i,.,.
COc1cccc(-c2csc(/C(C#N)=C/Nc3cc4oc5ccccc5c4cc3OC)n2)c1,7.9,1.0,-1.8,0.6,i,.,.
COc1ccc(OC)c(C2Nc3c(Cl)ccc(C(=O)O)c3C3C=CCC32)c1 (configuration not stated),-5.7,-0.6,49.9*,2.0,i,26.4,7.1*
O=C(N/N=C/c1ccc(N2CCOCC2)cc1)c1ccccc1NS(=O)(=O)c1cccs1,-3.2,-1.1,66.2*,-2.5,i,50.0*,16.5*
C[C@H](CO)N1C[C@H](C)[C@@H](CN(C)C(=O)Nc2ccccc2)Oc2cc(Br)ccc2S1(=O)=O,-5.1,0.4,2.5,.,i,.,.
Cc1nn(C)cc1CN1CCCC(C(=O)c2ccc(-c3ccccc3)cc2)C1 (configuration not stated),-3.0,0.3,-5.7,-1.5,i,.,.
CC(C)C[C@@H]1O[C@H](CCc2ccccc2)Cc2[nH][nH]c(=O)c21,-40.3,2.1,8.4,.,i,.,.
COC(=O)Nc1ccc(S(=O)(=O)N2CCCCCC2)cc1,-3.8,0.0,-3.7,-0.8,i,.,.
CC1(C(=O)NS(=O)(=O)c2ccccc2)CCN1C(=O)C1(c2ccc(Cl)cc2)CC1 (configuration not stated),-7.4,0.7,15.5,.,i,.,.
CC1(C)CC(=O)c2cc(C(=O)O)c(=O)n(-c3ccccc3)c2C1,-1.3,-0.6,1.4,-0.2,i,.,.
O=C(CSc1nnnn1-c1cccc2ccccc12)N1CCOCC1,-10.2,0.6,-0.3,-0.9,i,.,.
O=C(NC(=S)Nc1ccc(S(=O)(=O)Nc2nccs2)cc1)c1ccccc1,-7.5,2.6,40.6*,-22.1,i,37.2*,8.9*
CSc1cccc(NC(=S)NN/C(=N/S(=O)(=O)c2ccccc2)N2CCCC2)c1,.,.,5.0,.,.,.,.
